SMILES strings stand for the structures. The panel holds about 83,000 compounds, 20% with a hit somewhere; the sample as a whole holds those more often.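 Testing used 96-well plates and a 48-hour single-concentration exposure. Example: -40 means 40% of the starting cells died.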 A number with no mark means an inactive call. Activity calls are given as the source filed them. The calls were made as follows: active = growth percent below 10; inactive = the rest.

In PubChem BioAssay (NCI) one finds growth data, which are given here for 15 compounds.

The test system of this assay is HL-60(TB) leukemia. As to the kind of experiment: NCI-60 one-dose screen, 48 h (100 = growth as untreated, 0 = no growth, -100 = all killed). Particulars: 10 µM unless noted.
Consider `O=C1/C(=C/c2ccccc2)CN(C(=O)CCN2CCC(=NO)CC2)C/C1=C\c1ccccc1`, for which the growth is 5.03% (active). `CSc1ccccc1C#C/C=C\C#Cc1ccccc1N1CCCCC1=O`: the growth is 107%. On to `O=C(CCC(=O)OC1CCCC1)OC1CCCC1`, for which the growth was 103%.

As for `O=C(Nc1ncc(Cc2ccccc2)s1)c1ccc2c(c1)OCCO2`, the growth was -48.6% (active). The result for `NC(=N\N=C/Cc1ccccc1)/C(N)=N\N=C\Cc1ccccc1` reads 70.8%; that for `CC1Cc2c(ncn3c(-c4ccc(F)cc4)nnc23)N(C)c2ccccc21` (stereo not given), 91.2%; that for `Cc1cc(N2CCCCCC2)nc(N2CCN(CC(=O)Nc3ccc4c(ccn4Cc4ccccc4)c3)CC2)n1`, 23.4%.

Take `O=C(CN1C(=O)/C(=C\c2ccc(Cl)cc2)SC1=S)Nc1ncc(Cc2ccc(Cl)cc2)s1`: the growth was 102%. Regarding `CSc1cccc(NC(=O)Nc2nc3c(C)cccc3s2)c1`, the growth was 85.8%. In the case of `Cc1cc(C)c(NC(=O)c2sc3nc4c(cc3c2N)CCCC4)c(C)c1`, the growth was -6.2% (active). For the compound `CCn1cc(C(=O)N/N=C/c2ccccc2)c(=O)c2cc(F)c(N3CCNC(C)C3)c(F)c21` (stereo not given), the growth was 18.1%. The result for `COc1cc(NCCCN=C(N)NC(N)=NC(C)C)c2ncccc2c1` reads 85.7%; that for `COc1ccccc1N1CCN(CCCOc2ccc(C(=O)/C=C3/C(=O)Nc4ccccc43)cc2)CC1`, 52.8%.

For the compound `O=C(Cc1ccc(F)cc1)c1ccccc1`, the growth was 108%. As to `COc1cc(-c2nn(-c3cccc(NC(=O)CCN4CCN(C)CC4)c3)cc2-c2ccncc2)ccc1Cl`, the growth was -24.5% (active).
